# From PubChem BioAssay AID624417 (National Center for Advancing Translational Sciences (NCATS), 2012)
# Hit rate of the full screen: of about 410,000 compounds, about 6,400 (1.6%) were called active. Not shown: some 20% with an inconclusive outcome. Calls come from the whole dose curve; as a rule, active = well fitted inhibition curve with a large enough effect; inconclusive = small, poorly fitted or top-dose-only effect; inactive = no such curve, though single readings can be large or run the other way. The entries come from a sample that favours actives as a whole. Where a call stands in place of a potency, no number is given.
# Molecular target: Glucagon-like peptide 1 receptor (Homo sapiens) (UniProt P43220)
# Test: qHTS of GLP-1 Receptor Inverse Agonists (Inhibition Mode); note: nearly all actives have a fitted effect of over 55% in size
# Conditions: HEK293 GLP-1R CRE-luciferase, luminescence, 24 h, GLP-1R form is constitutively active; series mostly up to 38.3 µM
# Source text: The overall goal of this project was to develop a novel assay for discovering small molecule ligands for class B1 G protein-coupled receptors (GPCRs). Very few agonists (or inverse agonists in inhibition mode) with generally weak activity for this entire group of physiologically important receptors are known to date. To establish proof-of-principle that this critical bottleneck can be overcome with a suitable screening approach, our studies focused on the class B1 receptor for glucagon-like peptide-1 (GLP-1R), a potential therapeutic target for diabetes and neurodegenerative disease. The assay was developed using a cell-based functional readout. Toward this goal, stably transfected HEK293 cell clones were established that co-express (i) a cAMP-responsive luciferase reporter gene, and (ii) constitutively active GLP-1R that upon ligand interaction inhibit (inverse agonists) the luciferase activity. In addition, two control cell lines were developed: (i) one that express only the cAMP-responsive reporter gene to enable initial exclusion of GLP-1R independent effects of candidate probes; and (ii) one with the reported gene cloned with another constitutively active orphan receptor GPR119 to enable exclusion of GLP-1R independent inhibitor effects of candidate inverse agonists. To that end, this assay was optimized for 1536-well format and screened against the MLSMR. […] NIH Molecular Libraries Probe Production Network [MLPCN] NIH Chemical Genomics Center [NCGC] Grant: NS064851 PI Name: Martin Beinborn, Tufts Medical Center
# Six ul of cell suspension (200 cells/uL in DMEM + 10% Nu serum + 1% pen-strep) is dispensed in a white solid 1536-well plate. The plates are incubated for 12 hours at 37 deg C at 5% CO2 followed by addition of 23 nL compounds. After 24 hr incubation at 37 deg C and 5% CO2, 3 uL of luciferase assay detection reagent is added. A luminescence read is obtained on the PerkinElmer Viewlux after 12 min incubation at room temperature.
# Potency is the fitted concentration of half-maximal effect.
# Glucagon-like peptide 1 receptor (Homo sapiens), sequence (P43220 whole entry, looked up): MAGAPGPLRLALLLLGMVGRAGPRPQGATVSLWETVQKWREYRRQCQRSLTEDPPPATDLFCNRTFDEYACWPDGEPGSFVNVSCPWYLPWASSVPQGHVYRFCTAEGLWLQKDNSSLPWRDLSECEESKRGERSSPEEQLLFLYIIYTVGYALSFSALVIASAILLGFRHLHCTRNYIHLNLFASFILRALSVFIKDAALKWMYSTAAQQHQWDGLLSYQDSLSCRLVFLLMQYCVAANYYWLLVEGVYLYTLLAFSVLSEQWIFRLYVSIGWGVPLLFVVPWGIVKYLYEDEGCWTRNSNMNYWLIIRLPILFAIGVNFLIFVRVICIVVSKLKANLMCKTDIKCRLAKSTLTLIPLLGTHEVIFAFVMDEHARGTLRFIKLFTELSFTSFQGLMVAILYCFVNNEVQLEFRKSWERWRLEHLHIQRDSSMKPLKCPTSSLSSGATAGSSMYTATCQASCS
row,SMILES,Potency
1,O=S1(=O)CC(N2CCN(c3ccccn3)CC2)CN1Cc1ccc(F)cc1 (centres undefined),inactive
2,Cc1ccc(Nc2c(-c3ccc(Cl)cc3)nc3sccn23)c(C)c1,14.1 µM (active)
3,CC1CCc2sc(C(=O)N/N=C/C3CCCCC3)cc2C1 (centres undefined),inactive
4,CCN(CC)C(=O)C1=C(C)N(Cc2ccc(C(C)(C)C)cc2)C(=O)C(CC(=O)NCc2cccc3ccccc23)C1 (centres undefined),11.2 µM (active)
5,O=C(CSc1ccc(-c2ccc(Br)cc2)nn1)NCC1CCCO1 (centres undefined),inactive
6,O=C(c1cc(C2CCCCN2S(=O)(=O)c2ccccc2)on1)N1CCOCC1 (centres undefined),inactive
7,Cc1ccc2c(c1)C1CN(C)CCC1N2S(=O)(=O)c1ccc(Oc2ccc([N+](=O)[O-])cc2)cc1 (centres undefined),11.2 µM (active)
8,Cc1cc2nc(NC(=O)c3ccc(S(=O)(=O)N4CCOCC4)cc3)sc2cc1C,inactive
9,COc1cc(C(=O)N2CCOC23CCN(Cc2ccccc2)CC3)cc(OC)c1OC,inactive
10,CCNC(=O)C1(C)CCN(C(=O)c2ccccc2)C1 (centres undefined),inactive
11,CCN(CC)CCNC(=O)c1ccc(NC(=O)c2cc(-c3ccncc3)nc3ccccc23)cc1,12.6 µM (active)
12,Cc1cc(C)c(S(=O)(=O)NN=C2c3ccccc3[C@H]3Cc4csc[n+]4[C@@H]23)c(C)c1,inactive
13,COc1ccc(OC)c(NC(=O)C2CCCN2S(=O)(=O)c2ccc3c(c2)CC(C)N3C(C)=O)c1 (centres undefined),inactive
14,CN(C)CCNC(=O)c1ccc(Cl)c2cc3ccccc3nc12,7.08 µM (active)
15,CC1Cc2[nH][nH]c(=O)c2C(C2CC2)O1 (centres undefined),inactive
16,CC(=O)Nc1cccc(/C(C)=N/NC(=O)c2c(-c3ccccc3Cl)noc2C)c1,inactive
17,CC(C)[C@H](NC(=O)c1ccccc1F)C(=O)Nc1cccc(S(=O)(=O)N2CCOCC2)c1,inactive
18,CC(=O)NC(c1ccccc1)c1nc(-c2ccccc2C)cs1 (centres undefined),inactive
19,Cc1ccc(S(=O)(=O)N(CC(=O)N2CCc3ccccc3C2)c2cccc(Cl)c2)cc1,8.91 µM (active)
20,CC1CCCCN1C(=S)NCc1ccccc1 (centres undefined),inactive
21,Cc1ccc(CNC(=O)CN2CCN(Cc3ccc(Cl)cc3)C2=O)cc1,7.94 µM (active)
22,O=C(N/N=C/c1ccc(OCc2ccccc2)cc1)c1ccc(O)cc1,2.82 µM (active)
23,CCNC(=O)c1cc2c(c(-c3cccc(-c4cncnc4)c3)n1)[C@H](CCO)N(C(C)=O)C2,inactive
24,CCC(=O)N1CCC(C)(C(=O)Nc2cc(OC)c(OC)c(OC)c2)C1 (centres undefined),inactive
25,Cc1ccc(NC(=O)COC(=O)CN2CCSC2=O)cc1F,inactive

row,SMILES,Potency
1,COc1ccc(S(=O)(=O)N2CCN(CC(=O)N3CCNC3=O)CC2)cc1OC,inactive
2,CS(=O)(=O)N(CC(=O)N1CCc2ccccc2C1)c1ccc(Br)cc1,inactive
3,Cc1ccn(CC(=O)NC2CCCN(Cc3ccccc3F)C2)n1 (centres undefined),inactive
4,C/C(=N\NC(=O)C(N)=O)c1ccc2c(c1)OCCO2,inactive
5,CC1CCC2(CC1)N=C(c1ccccc1)C(=O)N2CC(=O)Nc1ccc(F)c(Cl)c1 (centres undefined),10 µM (active)
6,C=CC[C@@H](CC(=O)N[C@@H](CO)Cc1ccccc1)C(=O)N[C@H](COC(=O)[C@H](CC=C)CC(=O)OC(C)(C)C)Cc1ccccc1,inactive
7,CCOC(=O)N1CCN(C(=O)c2ccc(S(=O)(=O)Nc3cccc(C(F)(F)F)c3)cc2)CC1,inactive
8,CCc1cccc(C)c1NS(=O)(=O)c1cc(Br)cnc1N,10 µM (active)
9,CCN(CC)S(=O)(=O)c1ccc(Cl)c(C(=O)NC(C)C(c2cccs2)N2CCCC2)c1 (centres undefined),5.62 µM (active)
10,O=C(O)C1CCCN1c1nc(Cl)ccc1[N+](=O)[O-] (centres undefined),inactive
11,CCc1ccccc1NC(=S)N(CCN1CCCCCC1)Cc1ccco1,inactive
12,CC1(C(=O)NCc2ccccc2)CN(S(C)(=O)=O)CC(=O)N1CC(F)(F)F (centres undefined),inactive
13,COc1ccc(CN2C(=O)C(CC(=O)NC3CCCCC3)CC(C(=O)N3CCOCC3)=C2C)cc1 (centres undefined),inactive
14,COc1ccccc1C(=O)Nc1ccc(C)c(S(=O)(=O)N2CCCCC2)c1,14.1 µM (active)
15,CC1(C)CC(=O)C=C(c2ccccc2CO)C1=O,inactive
16,CC(=O)c1ccc(Nc2nc(C(N)c3ccccc3Cl)cs2)cc1 (centres undefined),inactive
17,COc1ccc(Cl)cc1-n1c(C)cc(C(=O)OCC(=O)N2CC(=O)Nc3ccccc32)c1C,10 µM (active)
18,NNC(=O)c1ccc(Cl)cc1Cl,inactive
19,c1ccc2c(CNn3cnnc3)cccc2c1,inactive
20,COc1ccc(NC(=O)COC(=O)C2COc3ccccc3O2)cc1 (centres undefined),inactive
21,CCOc1ccccc1NC(=O)CCS(=O)(=O)c1cccc2nsnc12,inactive
22,O=S1(=O)CCN(Cc2ccccc2)CC1,inactive
23,CCc1nc2ccc(C(=O)NC3CCN(Cc4ccccc4)CC3)cn2c1N(C)CCN1CCOCC1,inactive
24,Cc1ccc(C(C)C)cc1OCC(=O)Nc1ccccc1N1CCCC1,2.51 µM (active)
25,CCCc1ccc(-c2csc(NC(=O)Cc3cccs3)n2)cc1,inactive

row,SMILES,Potency
1,COc1ccc(CCNC(=O)CN(c2ccccc2)S(=O)(=O)c2ccccc2)cc1,inactive
2,O=S1(=O)CCN(C2CCCCCCCCCCC2)CC1,inactive
3,Cc1ccc(F)c(S(=O)(=O)NC(=O)C2(C)CCN2C(=O)CCc2cccs2)c1 (centres undefined),inactive
4,Nc1nonc1-n1nnc(C(=O)N/N=C/C2CCCCC2)c1-c1ccccc1,inactive
5,CCOC(=O)C1=CCC2C(=O)N(Cc3ccccc3)C(=O)C12 (centres undefined),inactive
6,O=C1c2ccccc2S(=O)(=O)N1Cc1c(F)cccc1Cl,inactive
7,CC(=O)Nc1ccc(-c2ccnc3c2CC(C(=O)NC(C)C)O3)cc1 (centres undefined),inactive
8,C[C@H](CO)N1C[C@H](C)[C@@H](CN(C)Cc2ccc3c(c2)OCO3)OCc2cnnn2CCCC1=O,inactive
9,Cc1ccc(-c2cnc(C3CC3)o2)cc1S(=O)(=O)Nc1cccc(C)c1C,inactive
10,CCCCNC(=O)OC1CC2CC1[C@H]1CCCCN1C2=O (some centres undefined),inactive
11,CCC1NC(=O)c2cccnc2-n2c1nc1ccc(C)cc1c2=O (centres undefined),inactive
12,COc1ccc(Sc2ccc(NC(=O)c3cccc(Cl)c3)cc2C#N)cc1,inactive
13,CCOc1ccc(S(=O)(=O)Nc2ccc(C(=O)NCCCN3CCCC3=O)cc2)cc1,inactive
14,CSc1ccc(CNC(=O)C2(C)CCCN2C)cc1 (centres undefined),inactive
15,CCn1c(-c2cccnc2Cl)nc2cc(C)c(C)cc21,inactive
16,COc1cccc(CNC(=O)c2n[nH]c3ccccc23)c1,inactive
17,Cc1ccc(-c2noc(CC(c3ccccc3)c3ccccc3)n2)cc1,5.62 µM (active)
18,Cc1ccc(OCc2n[nH]c(=S)n2-c2ccccc2)cc1,inactive
19,Cc1ccccc1CNC(=O)c1ccc(NC(=O)N2CCCCc3ccccc32)cc1,inactive
20,O=C(C[C@H]1C[C@H]2c3cc(NS(=O)(=O)c4ccc(F)cc4)ccc3O[C@H]2[C@H](CO)O1)NCc1cc(F)ccc1F,inactive
21,COC(=O)C1(C(=O)OC)C/C=C\CN(S(=O)(=O)c2ccccc2[N+](=O)[O-])CCC1,inactive
22,COc1ccc(N2CCN(CCNC(=O)c3nnc(Cc4c(F)cccc4Cl)o3)CC2)cc1,inactive
23,Cn1c(S(=O)(=O)O)nc2ccccc21,inactive
24,CCOc1c(Br)cc(/C=C2\C(=O)N(CCC#N)N=C2C)cc1OC,inactive
25,COC(=O)[C@H]1[C@H]2C[C@H]3c4[nH]c5ccccc5c4CCN3C[C@@H]2CC[C@@H]1O,inactive

row,SMILES,Potency
1,COc1ccccc1NC(=O)c1cc(C2CC2)nc2c1c(C)nn2-c1ccc(C)cc1,inactive
2,COc1ccc(CCNC(=O)Nc2ccc3c(c2)c(=O)n(C)n3C)cc1OC,inactive
3,CCOc1ccccc1C1CC(c2ccccc2)Nc2nc(N)nn21 (centres undefined),inactive
4,COc1ccc(/C=C/C(=O)Nc2ccc(C34CC5CC(CC(O)(C5)C3)C4)cc2)cc1OC,inactive
5,C[C@H]1CN([C@@H](C)CO)C(=O)c2cc(-c3ccccc3F)cnc2O[C@H]1CN(C)C(=O)C1CCOCC1,inactive
6,Cc1cccc(C)c1NC(=O)CN1CCN(c2ccc(F)cc2)CC1,inactive
7,Cc1cc2ncn(CCCCOc3ccccc3)c2cc1C,10 µM (active)
8,C[C@@H]1CN([C@@H](C)CO)C(=O)c2cc(NS(C)(=O)=O)ccc2O[C@@H](C)CCCCO[C@H]1CN(C)C(=O)Nc1ccc2c(c1)OCO2,inactive
9,CC(C)c1c(C(=O)N/N=C/c2ccccc2C(=O)O)nnn1-c1nonc1N,inactive
10,Cc1ccc(C(=O)N2CCCC2)c(F)c1F,inactive
11,COc1ccccc1-c1sc2ccccc2c1-c1ccc(Br)nc1,10 µM (active)
12,Oc1ccc2nc(Cc3ccccc3)[nH]c2c1,inactive
13,COCCNC(=S)N(Cc1cccnc1)Cc1ccc(OC)c(OC)c1,inactive
14,CCC(C(=O)Nc1c(C)cccc1C)n1c(-c2cc(C)cs2)nc2ccccc21 (centres undefined),inactive
15,CCc1c(C)nc2c(-c3ccccc3)c(C)nn2c1Nc1ccc(NC(C)=O)cc1,10 µM (active)
16,Cc1nc(C(F)(F)F)ccc1C(=O)N1CCC1(C)C(=O)NS(=O)(=O)c1ccccc1 (centres undefined),inactive
17,CCN1C(=O)[C@@H]2[C@@H](c3ccc(-c4ccc(OC)cc4)c(OC)c3)N3CCC[C@@]3(C(=O)OC)[C@@H]2C1=O,inactive
18,COc1ccc(-c2nc3ccccc3n2CCC(C)C)cc1OC,8.91 µM (active)
19,CCc1nc2ccc(C(=O)N3CCN(S(=O)(=O)CC)CC3)cn2c1N(C=O)CCC(C)C,inactive
20,CCN1C(=O)[C@H]2[C@@H](c3ccc(C(F)(F)F)cc3)N[C@]3(CCCN(Cc4ccc(Br)cc4)C3=O)[C@H]2C1=O,12.6 µM (active)
21,Cn1ncc([N+](=O)[O-])c1C(=O)Nc1cc(Cl)ccc1Cl,inactive
22,Cc1ccc(S(=O)(=O)NC(=O)Nc2nc(-c3ccc(F)c(F)c3)cs2)cc1,inactive
23,Cc1nc(N2CCC(C)CC2)c2c(C)c(C(=O)Nc3cc(F)ccc3C)sc2n1,10 µM (active)
24,CC(=O)Nc1ccc(C=CC(=O)c2ccc([N+](=O)[O-])cc2)cc1,inactive
